# Screening data deposited in PubChem by National Center for Advancing Translational Sciences (NCATS).
# Sampled rows, rich in hits. Any-hit rate of the full collection: about 1.5%.
# RECQ1 inh-1 = qHTS Assay for Inhibitors of RecQ-Like Dna Helicase 1 (RECQ1) | RECQ1 DNA unwinding, red fluorescence kinetic read | ATP-dependent DNA helicase Q1 (Homo sapiens), P46063 | AID 2549, 2010 | Potency, µM (top dose mostly 57.3 µM), for inactives: top-dose activity, negative = inhibition, most hits filed as inhibitors | 240,000 compounds, 0.54% hits;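 further: potency means the concentration at half of the fitted maximal effect; plate controls were vehicle for no effect and no enzyme for full effect; nearly all actives have a fitted effect of over 30% in size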
#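 50 nM RECQ1T1 preincubated 15 min with compound in Tris pH 8.0 buffer with MgCl2, DTT, Tween-20 and 2.5 ug/ml poly(dI-dC); started with 200 nM TAMRA/BHQ-2 forked duplex and 2 mM ATP. Unwinding read as fluorescence (525/598 nm), two reads 2 h apart.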
# APE1 inh-1 = qHTS Assay for Inhibitors of the Human Apurinic/apyrimidinic Endonuclease 1 (APE1). AID 2517, 2012. Potency, µM (titrated, usually from 65.8 µM), for the others: at the top dose activity change, negative = inhibition, actives largely listed as inhibitors. DNA repair nuclease/redox regulator APEX1 (Homo sapiens), P27695. 350,000 compounds, 0.35% hits. recombinant APE1, TAMRA/BHQ-2 abasic DNA cleavage fluorescence;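 further: potency means the concentration at half of the fitted maximal effect; plate controls were vehicle for no effect and reference inhibitor for full effect; nearly all actives have a fitted effect of over 55% in size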
#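 Kinetic fluorescence read (525 ex/598 em nm, three reads 60 s apart) of AP-site incision; signal = third minus first read. Enzyme 0.75 nM, dual-labelled THF duplex 50 nM, compound preincubation 15 min RT.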
# BLM inh-1 = qHTS Assay for Inhibitors of Bloom's syndrome helicase (BLM) | RecQ-like DNA helicase BLM (Homo sapiens), P54132 | recombinant BLM DNA unwinding, fluorescence dequenching | Potency, µM (highest dose often 56.1 µM), for the others: top-dose activity change, negative = inhibition, most hits filed as inhibitors | 350,000 compounds, 0.2% hits | AID 2528, 2010;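 further: potency means the concentration at half of the fitted maximal effect; plate controls were vehicle for no effect and no enzyme for full effect; nearly all actives have a fitted effect of over 35% in size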
# Target sequence (P54132 whole entry, looked up): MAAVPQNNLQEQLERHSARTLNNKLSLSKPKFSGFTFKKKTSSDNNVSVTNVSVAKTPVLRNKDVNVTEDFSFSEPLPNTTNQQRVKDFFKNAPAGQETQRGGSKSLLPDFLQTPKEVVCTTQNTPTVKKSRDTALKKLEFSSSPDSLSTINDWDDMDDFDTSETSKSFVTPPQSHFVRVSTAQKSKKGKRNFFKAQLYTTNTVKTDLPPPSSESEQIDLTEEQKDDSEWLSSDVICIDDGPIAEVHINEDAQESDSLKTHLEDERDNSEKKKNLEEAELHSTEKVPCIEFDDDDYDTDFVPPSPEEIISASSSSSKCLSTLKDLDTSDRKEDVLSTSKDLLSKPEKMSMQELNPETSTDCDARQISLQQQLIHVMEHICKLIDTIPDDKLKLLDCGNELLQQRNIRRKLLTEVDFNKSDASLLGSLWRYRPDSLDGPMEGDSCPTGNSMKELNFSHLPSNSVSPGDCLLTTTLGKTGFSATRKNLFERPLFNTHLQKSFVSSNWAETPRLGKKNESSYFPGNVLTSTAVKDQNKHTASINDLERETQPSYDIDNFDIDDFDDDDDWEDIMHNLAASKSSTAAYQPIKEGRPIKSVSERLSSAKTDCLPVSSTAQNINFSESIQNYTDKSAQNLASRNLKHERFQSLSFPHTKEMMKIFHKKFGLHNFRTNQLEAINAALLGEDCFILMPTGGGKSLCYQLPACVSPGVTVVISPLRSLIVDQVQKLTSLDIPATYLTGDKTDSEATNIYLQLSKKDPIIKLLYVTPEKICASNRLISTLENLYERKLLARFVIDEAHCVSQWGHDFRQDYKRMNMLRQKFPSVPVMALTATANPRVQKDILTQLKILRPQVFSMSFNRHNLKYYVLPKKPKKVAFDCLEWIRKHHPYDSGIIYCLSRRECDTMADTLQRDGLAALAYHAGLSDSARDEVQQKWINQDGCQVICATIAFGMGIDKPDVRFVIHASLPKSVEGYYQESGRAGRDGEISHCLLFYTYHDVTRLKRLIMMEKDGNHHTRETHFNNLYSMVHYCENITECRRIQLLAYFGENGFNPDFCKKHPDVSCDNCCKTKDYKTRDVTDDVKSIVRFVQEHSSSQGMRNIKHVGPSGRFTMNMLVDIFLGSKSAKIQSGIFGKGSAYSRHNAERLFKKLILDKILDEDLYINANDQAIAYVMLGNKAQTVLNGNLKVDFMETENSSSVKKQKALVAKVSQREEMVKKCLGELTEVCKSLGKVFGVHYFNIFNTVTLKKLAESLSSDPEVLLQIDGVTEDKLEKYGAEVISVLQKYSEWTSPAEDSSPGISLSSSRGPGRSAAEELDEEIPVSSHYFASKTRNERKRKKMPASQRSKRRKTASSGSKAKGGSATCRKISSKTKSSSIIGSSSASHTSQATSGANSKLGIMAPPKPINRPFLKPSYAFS
# FEN1 inh-1 = qHTS Assay for the Inhibitors of Human Flap endonuclease 1 (FEN1) | P39748 | 390,000 compounds, 0.35% hits | Recombinant FEN1 flap cleavage, fluorescence, 15 min | Potency, µM (top dose mostly 114 µM), without a hit: at the top dose activity change, negative = inhibition, actives largely listed as inhibitors; further: potency means the concentration at half of the fitted maximal effect; on the % scale 0 is the no-effect control and ±100 the full control effect; nearly all actives have a fitted effect of over 65% in size
#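 In this screen, 50 nM flap DNA substrate was added to 10 nM FEN1 pretreated with compound for 15 min at room temperature; cleavage was followed with reads at 0 and 15 min, and Hill fitting gave concentration–response parameters.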
# WRN inhibitor = qHTS for Inhibitors of WRN Helicase; AID 651768, 2012; 360,000 compounds, 0.46% hits; WRN helicase unwinding, fluorescent forked duplex, kinetic; Potency, µM (series often up to 114 µM), inactives show at the highest dose activity change, negative = inhibition, actives largely listed as inhibitors; Bifunctional 3'-5' exonuclease/ATP-dependent helicase WRN (Homo sapiens), Q14191; further: potency means the concentration at half of the fitted maximal effect; on the % scale 0 is the no-effect control and ±100 the full control effect; nearly all actives have a fitted effect of over 55% in size
#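 Screening of the MLSMR collection measured strand separation of a quenched forked DNA duplex (100 nM) by 20 nM WRN with 2 mM ATP, all final. Compounds were preincubated with enzyme 15 min at room temperature.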
# PI5P4Ka inh = qHTS for Inhibitors of phosphatidylinositol 5-phosphate 4-kinase (PI5P4K). PI5P4Kalpha enzyme, ADP-Glo luminescence, 60 min; hits give low values. max response, %. 330,000 compounds, 1.2% hits. AID 652105, 2013; active means max response of -50% or lower; inconclusive means between -30% and -50%; inactive means -30% or higher; further: value at the top dose of about 77 µM; on the % scale 0 is the no-effect control and ±100 the full control effect
#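 Reactions run in 0.038 M HEPES pH 7.4, 0.28 mM EGTA, 0.1% CHAPS and 5% DMSO, with PI5P4Kalpha, substrate, compound and 5 microM ATP final, one hour at room temperature. Readout is ADP-Glo luminescence.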
# DNA dye displace = Counterscreen for APE1 Inhibitors: Fluorescent Dye Displacement Assay; shares compounds with APE1 inh-1; Potency, µM (highest dose often 28.5 µM), without a hit: at the highest dose activity change, negative = inhibition, actives largely listed as inhibitors; DNA fluorescent dye displacement counterscreen, fluorescence; 480 compounds, 7% hits;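 further: loss of thiazole orange fluorescence as the dye is displaced from duplex DNA; potency means the concentration at half of the fitted maximal effect; 0% = ThO with dsDNA and no compound and -100% = ThO without dsDNA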
# Endo IV inh = Counterscreen for APE1 Inhibitors: qHTS Assay for Inhibitors of Endonuclease IV; shares compounds with APE1 inh-1; E. coli Endo IV, fluorogenic AP-site DNA cleavage; Potency, µM (top dose mostly 27.1 µM), without a hit: at the top dose activity change, negative = inhibition, hits mostly inhibitors; 560 compounds, 4% hits;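 further: potency means the concentration at half of the fitted maximal effect; plate controls were uninhibited enzyme wells for no effect and no enzyme buffer wells for full effect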
# APE1 inh-2 = Confirmation qHTS Assay for Inhibitors of the Human Apurinic/apyrimidinic Endonuclease 1 (APE1) | shares compounds with APE1 inh-1 | purified APE1, fluorogenic abasic-site DNA cleavage | Potency, µM (series often up to 57.1 µM), without a hit: at the top dose activity change, negative = inhibition, most hits filed as inhibitors | 750 compounds, 44% hits | AID 2572, 2010; further: potency means the concentration at half of the fitted maximal effect; on the % scale 0 is the no-effect control and ±100 the full control effect; nearly all actives have a fitted effect of over 30% in size
# APE1 FP = qHTS FP-Based Assay for Inhibitors of the Human Apurinic/apyrimidinic Endonuclease 1 (APE1). shares compounds with APE1 inh-1. APE1 binding to TAMRA-labelled double-stranded DNA, fluorescence polarization displacement. Potency, µM (doses to about 28.5 µM), inactives show top-dose activity, negative = inhibition, usual class: inhibitors. 480 compounds, 7% hits. AID 2573, 2010; further: potency means the concentration at half of the fitted maximal effect; on the % scale 0 is the no-effect control and ±100 the full control effect
# BLM inh-2 = qHTS Confirmation Assay for Inhibitors of Bloom's syndrome helicase (BLM) | shares compounds with BLM inh-1 | BLM DNA unwinding, fluorescence quenching, biochemical | Potency, µM, inactives show max response, negative = inhibition, actives largely listed as inhibitors | 220 compounds, 40% hits;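 further: strand separation dequenches TAMRA so unwinding raises red fluorescence; potency means the concentration at half of the fitted maximal effect; series mostly up to about 69 µM; on the % scale 0 is the no-effect control and ±100 the full control effect; nearly all actives have a fitted effect of over 45% in size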
# RECQ1 conf = Confirmation qHTS Assay for Inhibitors of RecQ-Like Dna Helicase 1 (RECQ1); shares compounds with RECQ1 inh-1; RECQ1 helicase DNA unwinding, fluorescence; Potency, µM (titrated, usually from 229 µM), without a hit: top-dose activity change, negative = inhibition, usual class: inhibitors; 610 compounds, 28% hits; AID 2708, 2010; further: potency means the concentration at half of the fitted maximal effect; on the % scale 0 is the no-effect control and ±100 the full control effect; nearly all actives have a fitted effect of over 45% in size
# RECQ1 ADP FP = Counterscreen for RECQ1 Inhibitors: ADP Fluorescence Polarization Displacement Assay; shares compounds with RECQ1 inh-1; ADP fluorescence polarization displacement counterscreen; 530 compounds, 27% hits; Potency, µM (top dose mostly 228 µM), for the others: top-dose activity change, negative = inhibition, hits mostly inhibitors; further: potency means the concentration at half of the fitted maximal effect; on the % scale 0 is the no-effect control and ±100 the full control effect; nearly all actives have a fitted effect of over 45% in size
# RECQ1 inh-2 = Confirmation qHTS Assay for Inhibitors of RecQ-Like Dna Helicase 1 (RECQ1) - Round 2 Cherry Picks | shares compounds with RECQ1 inh-1 | recombinant RECQ1 DNA unwinding, red fluorescence | Potency, µM (series often up to 119 µM), inactives show top-dose activity, negative = inhibition, usual class: inhibitors | 1,100 compounds, 15% hits; further: potency means the concentration at half of the fitted maximal effect; on the % scale 0 is the no-effect control and ±100 the full control effect; nearly all actives have a fitted effect of over 50% in size
# FEN1 inh-2 = qHTS Assay for the Inhibitors of FEN1: Confirmatory Assay for Cherry-picked Compounds. shares compounds with FEN1 inh-1. FEN1 flap cleavage, TAMRA/BHQ2 fluorogenic DNA substrate. Potency, µM, most hits filed as inhibitors. 880 compounds, 79% hits; further: potency means the concentration at half of the fitted maximal effect; nearly all actives have a fitted effect of over 60% in size
# Starred values were filed as active, the others as inactive; i = inactive; ? = inconclusive; . = no result shown; [ ] = another dose, or the depositor's remark. Unless noted, the call rests on the fitted dose curve; in most records, active means well fitted curve in the direction sought with a large enough effect; inconclusive means small, poorly fitted or top-dose-only effect, or another doubt; inactive means no such curve, though single readings can be large; an effect the other way counts as inactive or inconclusive.
SMILES,RECQ1 inh-1,APE1 inh-1,BLM inh-1,FEN1 inh-1,WRN inhibitor,PI5P4Ka inh,DNA dye displace,Endo IV inh,APE1 inh-2,APE1 FP,RECQ1 conf,RECQ1 ADP FP,RECQ1 inh-2,others
C=CCn1c(SCC(=O)c2ccc(O)c(O)c2)nnc1-c1cccnc1,8.9µM*,1.6µM*,?,?,40µM*,-51*,-5%,136%,2.5µM*,-23%,.,.,3.5µM*,
C=Cc1c(C)/c2[n-]/c1=C\c1[n-]c(c(CC)c1C)/C=c1\[n-]c3c(c1C)C(=O)C(C(=O)[O-])C=3c1[n-]c(c(C)c1CCC(=O)[O-])\C=2.[Cu].[Na+].[Na+] (configuration not stated),1.1µM*,.,11µM*,.,.,.,.,16µM*,2.8µM*,.,2.8µM*,45µM*,.,
O=C(Cn1cnc2sc(-c3ccccc3)cc2c1=O)NCc1ccco1,20µM*,32µM*,18µM*,?,56µM*,-83*,11%,-11%,8.9µM*,?,40µM*,-22%[91.9 µM],.,BLM inh-2=?
CC(=O)C1=C(C)OC2(O)c3ccccc3C(=O)C12O (configuration not stated),?,?,-27%,0%,37%,-3,.,.,.,.,.,.,-12%,
O=C(O)c1cc(O)c2c(c1)C(=O)c1cc(O)cc(O)c1C2=O,?,25µM*,-6%,?,?,-86*,13µM*,?,14µM*,5µM*,.,.,.,FEN1 inh-2=?
Cc1cc(=O)n2[nH]c(-c3ccsc3-n3c(C)ccc3C)cc2n1,8.9µM*,3.5µM*,7.9µM*,?,?,-86*,-10%,10%,?,3%,50µM*,32µM*,?,
O=C1CSC(=S)N1/N=C/c1cccnc1,-2%,0%,-17%,4%,-27%,?,.,.,.,.,.,.,.,
O=C(O)Cc1ccc(C(=O)CSc2ccccc2)s1,?,?,-30%,-32%,?,-59*,-3%,7%,?,8%,.,.,13%,
O=C1/C(=C/c2ccc(O)c(O)c2)Oc2cc(O)ccc21,?,?,-15%,?,?,-64*,-5%,177%,?,27%,.,.,56µM*,
CCC(Sc1nc2c(sc3ccccc32)c(=O)n1CCc1ccc(OC)c(OC)c1)C(=O)N(CC)CC (configuration not stated),.,.,-8%,2%,.,.,.,.,.,.,.,.,.,
Cc1ccc(/C=C2/C(=O)c3ccc(C(=O)O)cc3C2=O)o1,7.1µM*,8.9µM*,75%,25µM*,13µM*,-62*,.,.,?,.,24%[114 µM],45µM*,.,
Cc1cc(C)nc(-n2nc(C)c3c2NC(=O)CC3c2cccc(O)c2)n1 (configuration not stated),.,.,1%,-1%,.,.,.,.,.,.,.,.,.,
C[C@@]1(C(=O)O)NCCc2cc(O)c(O)cc21,2.5µM*,1.8µM*,8.9µM*,.,.,.,-12%[57.1 µM],161%[57.1 µM],-2%,20%[57.1 µM],-58%,?,.,
CCCc1nn2c(N)c(/C=C3\C=Nc4ccccc43)c(=O)nc2s1,2%,13%,-5%,-14%,?,-21,.,.,.,.,.,.,.,
O=C1NC(=Nc2ccccc2Cl)S/C1=C\c1cccc([N+](=O)[O-])c1,.,-4%,-17%,-21%,-26%,-27,.,.,.,.,.,.,.,
COc1ccc(-n2c(SCC(=O)Nc3nc(C)cs3)nnc2-c2ccoc2C)cc1,-18%,-1%,2%,-3%,2%,0,.,.,.,.,-6%,9%,.,
Cc1ccc(C)c(N2CCN(C(=O)C3CCN(c4nc(-c5ccc(C(C)C)cc5)no4)CC3)CC2)c1,.,.,-11%,-17%,.,.,.,.,.,.,.,.,.,
CC(C)NC(=O)Cn1ccc2cc(S(=O)(=O)N3CCCCCC3)ccc21,.,.,-1%,19%,.,.,.,.,.,.,.,.,.,
O=C(COC(=O)c1cc2c(s1)CCC2)Nc1ccc(F)cc1,22µM*,16µM*,16µM*,-3%,?,?,?,7%,10µM*,?,.,.,?,BLM inh-2=?
